# Source: PubChem (National Center for Advancing Translational Sciences (NCATS))
# A549 viability = Nrf2 qHTS screen for inhibitors: counterscreen for cytotoxicity | A549 ARE-Fluc cells, CellTiter-Fluor viability, 18-24 h | Potency, µM (series often up to 46 µM), for the others: at the top dose activity change, negative = cytotoxicity, actives largely listed as inhibitors | 390,000 compounds, 0.16% hits | AID 504648, 2011; further: potency means the concentration at half of the fitted maximal effect; on the % scale 0 is the no-effect control and ±100 the full control effect
#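 A549 ARE-Fluc cells in 5% FBS OPTI-MEM, 5000 cells/well, rested 2 h then exposed to compounds in concentration-response for 18-24 h at 37 °C. Viability by CellTiter-Fluor fluorescence (Ex 405/Em 525) after 30 min; luciferase luminescence (BugLite, 15 min, RT) read afterwards.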
# ClpP mod = qHTS Assay for Activators of ClpP; purified B. subtilis ClpP, FRET peptide cleavage, 20 min; Potency, µM (titrated, usually from 57.5 µM), without a hit: at the top dose activity change, negative = active; 340,000 compounds, 1.9% hits; AID 651965, 2013; active means well fitted falling curve with a large enough effect; inconclusive means small, poorly fitted or top-dose-only effect; inactive means no such curve, though single readings can be large or run the other way; further: potency means the concentration at half of the fitted maximal effect; the source files actives as falling curves though it sought activators and does not explain the sign; nearly all actives have a fitted effect of over 65% in size
# Target sequence (P80244 whole entry, looked up): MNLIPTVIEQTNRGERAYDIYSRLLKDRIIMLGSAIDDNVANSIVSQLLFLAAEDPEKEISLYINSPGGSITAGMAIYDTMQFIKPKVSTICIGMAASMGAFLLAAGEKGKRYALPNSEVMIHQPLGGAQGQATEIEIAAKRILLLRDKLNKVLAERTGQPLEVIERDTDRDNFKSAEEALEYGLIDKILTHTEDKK
#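 ClpP 10 microg/mL final, pH 8 Tris/KCl buffer with BSA, glycerol, Tween-20; compound pinned in; FRET-FV substrate; RT 20 min; Ex320/Em430; ΔFRET vs ADEP 5.8 microM, DMSO, no enzyme.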
# miR-21 act = qHTS Assay for Modulators of miRNAs and/orActivators of miR-21. HeLa miR-21 FLuc reporter, luciferase, 48 h. 340,000 tested, under 10 active. Potency, µM (titrated, usually from 38.3 µM), without a hit: at the top dose activity change, positive = activation, usual class: activators;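 further: % of control where 0% means no effect; miR-21 action dims this reporter so a rising signal means less miR-21 action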
#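 HeLa cells endogenously expressing miR-21, stably carrying CMV-driven firefly luciferase with a downstream miR-21 binding site, 2000 cells/well. Titrations up to approximately 40 uM, 48 hours; luciferase luminescence read.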
# IL2 activator = qHTS of IL-2 Activators | IL-2 activation reporter assay, cell-based qHTS; stimulated with anti-CD3/CD4/CD28 beads; in transgenic mouse T cells | activation, % (series mostly up to about 46 µM) | 360,000 compounds, 0.065% hits; in the data active means activation above about 50%; inconclusive means mostly about 30% to 49%; further: 0% is about no effect
#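 Unstimulated transgenic mouse T cells, 750 per well, received compound and, after 60 minutes, anti-CD3/anti-CD4 bead plus anti-CD28 stimulation. EGFP and DsRed were quantified after 18 hours.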
# Nrf2 block = Nrf2 qHTS screen for inhibitors | Potency, µM (series often up to 46 µM), inactives show top-dose activity change, negative = inhibition, most hits filed as inhibitors | A549 ARE-Fluc reporter, luciferase luminescence, 18-24 h | 360,000 compounds, 2.1% hits; further: potency means the concentration at half of the fitted maximal effect; on the % scale 0 is the no-effect control and ±100 the full control effect; nearly all actives have a fitted effect of over 60% in size
#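 Nrf2 activity is the BugLite luminescence, read 15 min after reagent at room temperature, following CellTiter-Fluor cytotoxicity readout (30 min, 37C). Compound titrations were applied for 18-24 h to 5000 A549 ARE_Fluc cells/well in 5% FBS OPTI-MEM.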
# Nrf2 activator = qHTS of Nrf2 Activators | AID 624171, 2012 | Potency, µM (doses to about 46.1 µM), for the others: at the highest dose activation, most hits filed as activators | 410,000 compounds, 0.31% hits | AREc32 ARE-luciferase reporter (MCF7-derived line), luminescence, 24 h; further: potency means the concentration at half of the fitted maximal effect; % of control where 0% means no effect; nearly all actives have a fitted effect of over 65% in size
#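 AREc32 cells carrying an ARE-driven firefly luciferase, 1000 cells/well in OPTI-MEM with 5% FBS, dosed after overnight attachment and incubated 24 hr at 37 deg C. Steady-Glo luminescence read after 30 min at RT.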
# ClpP inh valid = qHTS Assay for Activators of ClpP: Hit Validation of Inhibitors; purified B. subtilis ClpP, FRET-FV substrate cleavage, 20 min; shares compounds with ClpP mod; Potency, µM (titrated, usually from 57.5 µM), inactives show at the highest dose activity change, negative = inhibition, usual class: inhibitors; 470 compounds, 40% hits; AID 743245, 2014; further: potency means the concentration at half of the fitted maximal effect; on the % scale 0 is the no-effect control and ±100 the full control effect; nearly all actives have a fitted effect of over 70% in size
# * = called active by the depositor; ? = inconclusive; nt = no result given; [ ] = dose if it differs, or a comment. Compounds with a hit are over-represented: about 3.7% of the library has one in this group of screens. Unless noted, the call rests on the fitted dose curve; in most records, active means well fitted curve in the direction sought with a large enough effect; inconclusive means small, poorly fitted or top-dose-only effect, or another doubt; inactive means no such curve, though single readings can be large; an effect the other way counts as inactive or inconclusive.
SMILES,A549 viability,ClpP mod,miR-21 act,IL2 activator,Nrf2 block,Nrf2 activator,ClpP inh valid
COc1ccc(NC(=O)Nc2nnc(-c3cccs3)s2)cc1,0%,-5%,-42%,-1,?,18%,nt
COc1ccc2nc3n(c(=O)c2c1)-c1cc2ccccc2cc1C(=O)NC3Cc1ccccc1 (stereo unspecified),nt,5.6µM*,nt,1,nt,-2%,?
CC1CN(C(=O)Nc2ccc3c(c2)OCCO3)CC(C)O1 (stereo unspecified),-2%,3.5µM*,-46%,-1,26%,4%,-1%
CCOc1ccc(CCNC(=O)CN2N=C(c3ccccc3)CCC2=O)cc1OCC,9%,2%,-6%,nt,nt,2%,nt
Cc1cccn2cc(-c3ccc(S(=O)(=O)N4CCOCC4)cc3)nc12,9%,3.2µM*,-5%,0,-22%,0%,3.9µM*
O=C(c1ccccn1)N(Cc1ccco1)C1(C(=O)NC2CCCC2)CCCCC1,-10%,2.5µM*,2%,-2,-3%,0%,0%
COc1ccc(NC(=S)N2C3CCC2CC(NC(=O)NC24CC5CC(CC(C5)C2)C4)C3)c(OC)c1 (stereo unspecified),4%,-3%,-3%,1,-2%,3%,nt
COc1ccc(C(=O)Nc2nnc(-c3cccs3)s2)cc1,-4%,93%,-45%,-1,?,6%,17µM*
Cc1ccc(NC(=O)/C(C#N)=C/c2cc(C)n(-c3ccc(N4CCOCC4)c([N+](=O)[O-])c3)c2C)c(C)c1,-15%,1%,-2%,0,?,0%,nt
CCOC(=O)C1=C(C)NC(SCC(N)=O)=C(C#N)C1c1cccs1 (stereo unspecified),1%,-30%,6%,1,-6%,-1%,nt
O=C(Nc1ccc2c(c1)Cc1ccccc1-2)c1ccncc1,-5%,10µM*,-37%,-1,-2%,4%,-6%
O=C(Nc1ccccc1OC(F)F)c1oc2ccccc2c1COc1ccccc1,-15%,289%,-7%,-1,-30%,4%,19µM*
O=C(O)CNC(=O)c1ccccc1NC(=O)c1ccco1,2%,2%,1%,-1,19%,1%,nt
Cc1ccc(NC(=O)CCNS(=O)(=O)c2ccc3c(c2)CCCC(=O)N3)cc1,-4%,-12%,12%,nt,-1%,-1%,nt
CCC(=O)n1nc(-c2ccccc2)nc1NCc1ccccc1,-13%,38%,-51%,3,7%,0%,6%
CSc1cccc(NC(=O)c2ccc3c(c2)c(C)c(C)n3Cc2ccc(F)cc2)c1,-16%,7.1µM*,-3%,nt,26%,0%,27µM*
Cc1cc(C)c2c(=O)c3c(oc2c1)C(=O)N(Cc1ccco1)C3c1ccccc1F (stereo unspecified),2%,0%,0%,nt,16%,0%,nt
Cc1noc2ncnc(Oc3cc(Cl)ccc3Cl)c12,2%,-2%,-2%,0,-3%,0%,nt
O=C(Nc1ccc(F)cc1F)c1csc(-c2ccncc2)n1,5%,nt,-29%,0,?,12%,nt
CCc1ccc(CNC(=O)Cn2nc(-c3ccccc3)ccc2=O)cc1,4%,4µM*,-6%,1,5%,0%,-2%
COc1ccc(C)cc1NC(=O)COCc1cc(-c2ccc(F)cc2)on1,4%,0%,0%,nt,-30%,1%,nt
